Data as given in PubChem BioAssay.
The source made the active and inactive calls.

What was measured:
Albumin (Bos taurus) = Albumin (Bos taurus) (UniProt P02769); assay: compounds binding labelled BSA control protein – biochemical, small-molecule microarray, Alexa647 label, 635/667 nm fluorescence, artefact control for SMM control protein annotation, profiling panel (AID 1118); settings: BSA-A647 binding, fluorescence 635 nm, higher = more signal;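 further: score merges 667 nm emission intensity and signal-to-noise per printed compound spot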
[1] = probe aXIP binding to arrayed compounds – biochemical, NeuroSMM set, 635/667 nm fluorescence, primary screen (AID 1119); settings: small-molecule microarray, higher = more signal, called active from +8 up or from −8 down;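 further: probe is the protein aXip251-270 applied at 1 µg/mL to compound-printed slides; binding of probe to printed compounds measured as 667 nm fluorescence plus signal to noise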
[2] = probe aNOTCH3 binding on compound microarray – biochemical, small-molecule microarray, 635/667 nm fluorescence, primary screen (AID 1120); settings: higher = more signal;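 further: probe is a biotin-tagged antibody raised against NOTCH3 rather than NOTCH3 protein; score merges spot fluorescence near 667 nm with spot signal to noise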
[3] = probe aNOTCH2 binding on compound microarray – biochemical, small-molecule microarray, 635/667 nm fluorescence, primary screen (AID 1121); settings: higher = more signal;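 further: score merges feature fluorescence read at 667 nm with its signal to noise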
[4] = target: Carbonic anhydrase 2 (Homo sapiens) (UniProt P00918); assay: compounds binding carbonic anhydrase 2 – biochemical, small-molecule microarray, Alexa647-labelled CAII, profiling panel (AID 1122); settings: CAII-A647 binding fluorescence, higher = more signal
[5] = COS7 lysate on small-molecule microarray, probe aHis, 635 nm (AID 1123); settings: COS7 cell lysate, fluorescence, higher = more signal;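 further: z-score combines 667nm fluorescence intensity with signal-to-noise per printed compound spot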
[6] = probe aLAP1 signal on lysate-treated microarray – cell lysate, small-molecule microarray, COS7 lysate, primary screen (AID 1124); settings: probe aLAP1, fluorescence, higher = more signal;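 further: lysate comes from COS7 cells expressing LAP1 and is applied at 0.3 µg/mL; score merges spot fluorescence near 667 nm with signal-to-noise over triplicate slides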
Sam68 (KHDRBS1) = assay: compounds binding KHDRBS1 protein – biochemical, small-molecule microarray, 635 nm fluorescence, primary screen (AID 1125); settings: higher = more signal;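 further: score merges 667 nm channel intensity with signal to noise over triplicate slides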
[7] = tested on: Chordin-like protein 2 (CHRDL2); assay: compounds binding chordin-like 2 – biochemical, small-molecule microarray, 635 nm fluorescence, primary screen (AID 1126); settings: fluorescence 635 nm, higher = more signal;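 further: printed compound slides probed with Chrdl2 protein at 4 µg/mL for 1 h at 4 C; score merges 667 nm emission intensity with signal to noise over three replicate slides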
[8] = target: Concanavalin-A (Canavalia ensiformis) (UniProt P02866); assay: compounds binding concanavalin A lectin – biochemical, small-molecule microarray, Alexa647 label, 635 nm, artefact control for SMM control protein annotation, primary screen (AID 1127); settings: ConA-A647 binding fluorescence, higher = more signal;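 further: z combines 667 nm emission intensity with signal-to-noise across three replicate slides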
[9] = compounds binding Alexa647 anti-His antibody – biochemical, small-molecule microarray, 635 nm fluorescence, artefact control for SMM control protein annotation, primary screen (AID 1128); settings: higher = more signal;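 further: score merges feature fluorescence with signal-to-noise for each printed compound spot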
[10] = tested on: Human papillomavirus type 1a E7 protein (residues 1-88); assay: HPV1a E7 small-molecule binders, primary screen, biochemical, small-molecule microarray, residues 1-88, 635 nm (AID 1129); settings: small-molecule microarray binding, fluorescence 635 nm; higher = more signal
[11] = target: Focal adhesion kinase 1 (Homo sapiens) (UniProt Q05397); assay: PTK2 protein binding on printed compound slides – biochemical, small-molecule microarray, 635/667 nm fluorescence, BSA, DTT, primary screen (AID 1130); settings: 635 nm fluorescence, higher = more signal;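 further: composite of spot emission at 667 nm and signal to noise over triplicate slides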
[12] = tested on: Fibrinogen (Alexa647-labelled); assay: Alexa647-fibrinogen binding to printed small molecules – biochemical, small-molecule microarray, 635/667 nm fluorescence, artefact control for SMM control-protein annotation, profiling panel (AID 1131); settings: fibrinogen-A647 binding fluorescence, higher = more signal;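 further: z-score merges 667 nm fluorescence with per-spot signal-to-noise over triplicate slides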
[13] = target: Follistatin (Homo sapiens) (UniProt P19883); assay: FST protein binding to printed compounds – biochemical, small-molecule microarray, 635/667 nm fluorescence, primary screen (AID 1132); settings: 635 nm fluorescence, higher = more signal
[14] = target: Fibroblast growth factor 2 (Homo sapiens) (UniProt P09038); assay: basic fibroblast growth factor binding to printed compounds – biochemical, small-molecule microarray, 635/667 nm fluorescence, primary screen (AID 1133); settings: FGF2, fluorescence 635/667, higher = more signal
[15] = JC-1 mitochondrial potential readout, lung cancer cells – cell-based, A549, JC-1 fluorescence, basal, 24 h, 100 nL, profiling panel (AID 1138); settings: higher = more signal;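 further: A549 lung adenocarcinoma cells under basal conditions with no added stimulus; test concentration not given here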
Lefty1 = Lefty1 protein binding to printed compounds – biochemical, small-molecule microarray, 635/667 nm fluorescence, primary screen (AID 1139); settings: fluorescence 635/667, higher = more signal
[16] = tested on: wheat germ agglutinin (Triticum aestivum), Alexa647-labelled; assay: Alexa647-WGA lectin binding to printed small molecules – biochemical, small-molecule microarray, 635/667 nm fluorescence, artefact control for SMM control-protein annotation, profiling panel (AID 1140); settings: WGA-A647 binding, 635 nm fluorescence, higher = more signal;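 further: score merges 667 nm feature emission with signal to noise over triplicate slides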
[17] = target: Luciferin 4-monooxygenase (Photinus pyralis) (UniProt P08659); assay: inhibition of purified Photinus pyralis luciferase – biochemical, luminescence, purified enzyme, 2006 set, primary screen (AID 1141); settings: purified firefly luciferase, SteadyGlo luminescence, 30 min; higher = more signal, called active from +8 up or from −8 down;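 further: cell-free assay with purified firefly luciferase at 100 ng per well in PBS; test concentration not given here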
Sequence of Luciferin 4-monooxygenase (Photinus pyralis) (P08659 whole entry, looked up): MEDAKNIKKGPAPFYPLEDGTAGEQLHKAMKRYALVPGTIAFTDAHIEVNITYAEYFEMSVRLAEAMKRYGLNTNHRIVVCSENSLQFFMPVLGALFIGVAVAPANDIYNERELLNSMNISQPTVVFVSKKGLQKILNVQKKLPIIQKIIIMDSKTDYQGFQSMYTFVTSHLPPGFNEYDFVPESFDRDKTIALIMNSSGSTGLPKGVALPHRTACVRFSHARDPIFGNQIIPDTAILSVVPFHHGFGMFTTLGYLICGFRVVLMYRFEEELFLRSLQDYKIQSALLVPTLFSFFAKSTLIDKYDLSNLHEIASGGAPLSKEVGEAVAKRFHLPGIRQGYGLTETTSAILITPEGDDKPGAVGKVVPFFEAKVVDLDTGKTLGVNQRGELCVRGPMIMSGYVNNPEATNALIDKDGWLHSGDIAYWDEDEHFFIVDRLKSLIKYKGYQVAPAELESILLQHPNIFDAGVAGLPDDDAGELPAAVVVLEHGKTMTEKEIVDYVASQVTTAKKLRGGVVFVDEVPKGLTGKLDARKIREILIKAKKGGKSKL

Sequence of Focal adhesion kinase 1 (Homo sapiens) (Q05397 whole entry, looked up): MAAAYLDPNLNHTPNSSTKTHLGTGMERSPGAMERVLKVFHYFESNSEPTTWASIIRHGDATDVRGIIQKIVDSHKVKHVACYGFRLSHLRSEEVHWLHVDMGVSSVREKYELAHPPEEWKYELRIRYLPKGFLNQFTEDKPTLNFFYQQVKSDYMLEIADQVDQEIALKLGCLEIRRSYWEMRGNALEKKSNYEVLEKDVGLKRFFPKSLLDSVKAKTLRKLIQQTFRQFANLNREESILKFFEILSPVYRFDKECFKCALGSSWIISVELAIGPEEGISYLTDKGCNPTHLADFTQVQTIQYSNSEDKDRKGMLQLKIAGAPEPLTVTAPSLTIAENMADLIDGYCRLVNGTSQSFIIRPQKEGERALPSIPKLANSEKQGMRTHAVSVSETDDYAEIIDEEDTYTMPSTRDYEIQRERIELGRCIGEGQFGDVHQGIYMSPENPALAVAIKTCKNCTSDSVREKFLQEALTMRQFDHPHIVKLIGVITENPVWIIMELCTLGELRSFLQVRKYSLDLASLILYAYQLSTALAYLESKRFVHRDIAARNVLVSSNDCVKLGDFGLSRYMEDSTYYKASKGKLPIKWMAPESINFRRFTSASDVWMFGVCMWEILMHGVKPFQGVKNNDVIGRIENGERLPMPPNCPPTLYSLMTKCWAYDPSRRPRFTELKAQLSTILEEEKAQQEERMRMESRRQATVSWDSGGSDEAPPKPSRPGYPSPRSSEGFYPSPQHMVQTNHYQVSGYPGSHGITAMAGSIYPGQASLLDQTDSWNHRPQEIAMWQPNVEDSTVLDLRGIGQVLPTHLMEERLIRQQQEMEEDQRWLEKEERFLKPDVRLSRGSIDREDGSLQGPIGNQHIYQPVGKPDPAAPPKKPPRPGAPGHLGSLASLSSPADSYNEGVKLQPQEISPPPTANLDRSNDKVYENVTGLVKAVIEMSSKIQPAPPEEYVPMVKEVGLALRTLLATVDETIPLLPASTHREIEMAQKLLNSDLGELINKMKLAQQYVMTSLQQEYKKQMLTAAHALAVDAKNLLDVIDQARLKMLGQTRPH
Sequence of Concanavalin-A (Canavalia ensiformis) (P02866 whole entry, looked up): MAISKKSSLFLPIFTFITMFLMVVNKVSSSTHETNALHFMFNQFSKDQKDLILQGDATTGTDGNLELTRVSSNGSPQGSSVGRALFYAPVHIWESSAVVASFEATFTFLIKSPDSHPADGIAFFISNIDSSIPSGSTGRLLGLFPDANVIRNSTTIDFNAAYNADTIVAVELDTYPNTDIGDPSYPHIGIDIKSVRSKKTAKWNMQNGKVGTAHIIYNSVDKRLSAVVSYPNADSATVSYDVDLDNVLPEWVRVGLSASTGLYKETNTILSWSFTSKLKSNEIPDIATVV
Sequence of Albumin (Bos taurus) (P02769 whole entry, looked up): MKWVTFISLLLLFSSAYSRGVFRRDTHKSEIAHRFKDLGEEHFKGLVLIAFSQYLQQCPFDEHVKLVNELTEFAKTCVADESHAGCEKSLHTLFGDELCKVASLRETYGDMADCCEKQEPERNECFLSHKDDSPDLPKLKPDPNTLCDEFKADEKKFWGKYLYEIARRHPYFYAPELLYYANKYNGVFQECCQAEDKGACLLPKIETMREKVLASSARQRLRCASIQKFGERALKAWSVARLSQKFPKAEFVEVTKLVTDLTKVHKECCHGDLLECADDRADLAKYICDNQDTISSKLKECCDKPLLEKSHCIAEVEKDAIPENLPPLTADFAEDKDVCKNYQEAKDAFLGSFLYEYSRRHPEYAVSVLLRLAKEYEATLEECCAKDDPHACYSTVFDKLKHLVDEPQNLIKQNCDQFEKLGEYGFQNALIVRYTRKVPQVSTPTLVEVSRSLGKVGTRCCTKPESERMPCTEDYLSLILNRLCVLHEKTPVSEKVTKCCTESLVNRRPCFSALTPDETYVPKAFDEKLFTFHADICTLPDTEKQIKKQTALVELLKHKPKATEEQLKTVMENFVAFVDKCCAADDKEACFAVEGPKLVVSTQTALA
Sequence of Follistatin (Homo sapiens) (P19883 whole entry, looked up): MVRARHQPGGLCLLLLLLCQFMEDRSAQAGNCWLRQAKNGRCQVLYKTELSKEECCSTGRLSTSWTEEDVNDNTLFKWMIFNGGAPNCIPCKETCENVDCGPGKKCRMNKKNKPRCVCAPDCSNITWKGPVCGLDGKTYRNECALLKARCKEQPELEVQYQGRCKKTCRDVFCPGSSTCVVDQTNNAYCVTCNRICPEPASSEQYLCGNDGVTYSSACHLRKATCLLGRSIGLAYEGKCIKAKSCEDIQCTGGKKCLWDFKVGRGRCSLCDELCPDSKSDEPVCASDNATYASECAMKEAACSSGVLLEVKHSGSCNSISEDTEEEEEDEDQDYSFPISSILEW
Sequence of Fibroblast growth factor 2 (Homo sapiens) (P09038 whole entry, looked up): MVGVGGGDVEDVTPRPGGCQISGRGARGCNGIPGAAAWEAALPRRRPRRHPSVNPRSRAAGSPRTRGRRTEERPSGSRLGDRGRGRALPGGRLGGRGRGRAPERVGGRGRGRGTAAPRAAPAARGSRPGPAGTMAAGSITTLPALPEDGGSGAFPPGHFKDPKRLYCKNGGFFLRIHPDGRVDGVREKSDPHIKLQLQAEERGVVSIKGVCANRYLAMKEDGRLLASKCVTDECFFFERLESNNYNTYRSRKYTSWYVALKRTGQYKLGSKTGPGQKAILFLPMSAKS

SMILES | composite z-score (Albumin (Bos taurus)) | composite Z-score [1] | composite z-score [2] | composite z-score [3] | composite z-score [4] | composite z-score [5] | composite z-score [6] | composite z-score (Sam68 (KHDRBS1)) | composite z-score [7] | composite z-score [8] | composite z-score [9] | composite z-score [10] | composite z-score [11] | composite z-score [12] | composite z-score [13] | composite z-score [14] | z-score [15] | composite z-score (Lefty1) | composite z-score [16] | z-score [17]
COC(=O)C(CC#Cc1ccc2c(c1)[C@]1(C(=O)N2)[C@H](c2ccccc2OCCO)N2[C@H](c3ccccc3)[C@H](c3ccccc3)OC(=O)[C@H]2[C@@H]1C(=O)N1CCCCCCC1)C(=O)OC | -0.314 | 8.74 (active) | 2.02 | 1.1 | 1.03 | 4.9 | 1.41 | 1.33 | 1.66 | 0.773 | 0.925 | 1.35 | 4.83 | 0.0834 | 1.56 | -0.0426 | 0.547 | 1.73 | 1.66 | -1.08 (inactive)
COC(=O)c1c(CC[C@@H](CO)NC(=O)Nc2ccc(OC)cc2)oc(C(=O)Cc2ccccc2)c1C(=O)OC | 0.771 | 0.466 (inactive) | -0.004 | -0.0776 | 0.656 | 0.261 | 0.21 | 0.603 | 0.12 | 0.688 | -0.177 | 0.45 | -0.181 | 0.211 | 0.473 | 0.434 | 1.02 | 1.08 | 0.371 | -1.37 (inactive)
CC(C)C(=C=CC[C@@H](O)c1ccc(CO)o1)CCO | -0.596 | 1.71 (inactive) | -0.0984 | -0.11 | 0.795 | 0.57 | -0.0333 | 0.541 | 0.107 | 0.349 | 0.635 | -0.356 | -0.7 | 0.401 | 0.987 | 1.05 | 1.86 | 0.759 | 0.308 | -2.15 (inactive)
CCCCCCC#C[Si](O[C@H](c1ccccc1)c1cn(Cc2ccccc2)nn1)(C(C)C)C(C)C | 0.0774 | 0.131 (inactive) | -0.0918 | -0.182 | 0.273 | 0.0604 | 0.155 | 0.458 | 0.187 | 0.132 | 0.254 | 0.262 | -0.326 | -0.418 | 0.126 | 0.594 | 4.41 | 0.806 | -0.349 | -1.15 (inactive)
CC(C)CCC[C@@H](C)[C@H]1CC[C@@]2(C)C3=C(CC[C@]12C)[C@@]1(C)CC[C@H](OC(=O)CCl)C(C)(C)C1CC3 (stereo not given in full) | 0.256 | 0.222 (inactive) | 0.183 | -0.0829 | 0.153 | 0.555 | -0.0674 | 0.404 | 0.549 | 0.47 | -0.107 | 0.708 | 0.272 | 0.649 | 0.409 | 0.363 | 1.35 | 0.327 | 0.274 | -1.28 (inactive)
CC(C)C[C@@H]1NC(=O)[C@@]23C(=O)N[C@@H](Cc4ccccc4)C2[C@H](C)[C@@]2(C)O[C@H]2C3/C=C/C/C=C\CNC(=O)[C@H](Cc2ccccc2)NC1=O (stereo not given in full) | 0.533 | 0.376 (inactive) | -0.0881 | -0.128 | 0.848 | 0.138 | 0.379 | 0.456 | -0.0794 | 0.313 | 2.15 | 0.284 | -0.0582 | 0.894 | 0.515 | 0.31 | 1.22 | 0.321 | 0.994 | -0.755 (inactive)
C=CCOC(=O)[C@H]1[C@@H]2C(=O)O[C@@H](c3ccccc3)[C@@H](c3ccccc3)N2[C@@H](c2ccc(OCCOC(=O)[C@H]3C[C@H]4C(=O)N5CCC[C@H]5C(=O)N4[C@H]3c3cccc(OCCO)c3)cc2)[C@]12C(=O)Nc1ccccc12 | -0.592 | 1.51 (inactive) | -0.0647 | -0.0424 | 0.466 | 2.31 | -0.103 | 1.31 | 1.37 | 0.96 | 1.34 | 1.16 | 0.903 | 0.47 | 1.34 | 1.57 | -0.851 | 0.628 | 0.828 | -1.23 (inactive)
COc1ccc([Si](C)(C)[C@@H]2[C@@H](CC(=O)N3CCC[C@H]3CO)O[C@]3(C(=O)N(Cc4ccc(N5CCC5=O)cc4)c4ccccc43)[C@H]2C)cc1 | -0.82 | 0.566 (inactive) | 0.0026 | -0.0624 | 0.415 | 1.05 | -0.31 | 1.31 | 0.183 | 1.08 | 2.01 | 1.13 | 0.983 | 0.406 | 0.712 | 0.589 | 1.55 | 1.04 | 0.0389 | -1.45 (inactive)
C=CCC(OC(C)=O)[C@@H]1[C@@H](N(Cc2cccc3ccccc23)C(=O)Cc2ccc(OC)cc2)c2cc(OCCCO)ccc2N1C(=O)Cc1ccc(OC)cc1 (stereo not given in full) | 0.73 | -0.199 (inactive) | -0.0373 | -0.104 | 0.207 | 0.624 | 0.163 | 0.0025 | 0.0487 | -0.532 | -0.28 | -0.418 | -0.238 | 0.849 | 0.148 | -0.0722 | 0.537 | -0.392 | 0.349 | -0.369 (inactive)
C=C(CCCC)/C(=C/C[C@@H](OC(=O)c1ccncc1)c1ccc(OCCO)cc1)c1cnc2ccccc2c1 | 0.26 | -0.0966 (inactive) | 0.135 | -0.0859 | 0.948 | 0.814 | 2.07 | 1.03 | 1.44 | 1.15 | 0.921 | 0.775 | -0.438 | 0.577 | 1.44 | 1.62 | 0.985 | 1.64 | 1.35 | -2.3 (inactive)
CC(C)[Si](C#C[Si](C(C)C)(C(C)C)C(C)C)(O[C@H](C)c1cn([C@H](C)c2ccccc2)nn1)C(C)C | -0.0001 | -0.097 (inactive) | -0.122 | -0.0632 | 0.66 | 0.386 | -0.13 | 1.16 | 0.0747 | 0.927 | 0.467 | 0.796 | 0.768 | 0.179 | 0.465 | 0.261 | 1.8 | 0.751 | 0.625 | -1.4 (inactive)
